According to PubChem BioAssay (NCI):
Compounds without any hit were thinned out: in the full panel of roughly 83,000, 20% have a hit.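 Interpretation: 100, growth as untreated; towards 0, rising growth inhibition; 0, no net growth; 0 to -100, cell death. Compounds scoring below 10 were considered active.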 A number with no mark means an inactive call. Calls of active or inactive are those of the source.

Key:
Test in all cases: NCI-60 one-dose screen, 48 h (100 = growth as untreated, 0 = no growth, -100 = all killed)
Conditions in all cases: 10 µM unless noted
EKVX NSCLC = test system: EKVX NSCLC
SN12C renal = test system: SN12C renal
UO-31 renal = test system: UO-31 renal
TK-10 renal = test system: TK-10 renal
ACHN renal = test system: ACHN renal
CAKI-1 renal = test system: CAKI-1 renal
CCRF-CEM leukemia = test system: CCRF-CEM leukemia
MOLT-4 leukemia = test system: MOLT-4 leukemia
SR leukemia = test system: SR leukemia
A498 renal = test system: A498 renal

Structure (SMILES)	growth (EKVX NSCLC)	growth (SN12C renal)	growth (UO-31 renal)	growth (TK-10 renal)	growth (ACHN renal)	growth (CAKI-1 renal)	growth (CCRF-CEM leukemia)	growth (MOLT-4 leukemia)	growth (SR leukemia)	growth (A498 renal)
Cc1cccc2c(=O)c3c(sc12)c(NCCCNCCO)nc1ccccc13	53.5%	44.6%	34.8%	49.5%	9.89% (active)	24.8%	15%	-34% (active)	-27.3% (active)	
CCCN1C(=O)N(CCC)C2C1NN=c1s/c(=C3\C(=O)N(C(C)C)c4ccccc43)c(=O)n12 (configuration not stated)	51%	65.9%	30.9%	78.9%	23.4%	31.7%	45.8%	46.3%	7.97% (active)	
COC(=O)c1ccc(NC(=O)CSc2nc3ccccc3c(=O)n2-c2ccccc2)cc1	117%	104%	86.4%	103%	103%	91.5%	92.8%	88%	88.9%	
OCCNc1nc(Nc2ccc(C3=NN(c4cc(Cl)cc(Cl)c4)C(c4ccc(C(F)(F)F)cc4)C3)cc2)nc(N2CCOCC2)n1 (configuration not stated)	71.4%	74.8%	72%	114%	56.8%	71.3%	51%	60.2%	70.5%	
O=C(Nc1ccc(Br)cc1F)c1cc(I)ccc1O	43.8%	5.88% (active)	2.04% (active)	12.9%	6.1% (active)	-16.8% (active)	11.9%	6.68% (active)		
COc1ccccc1C1=C(Br)C(=O)c2nc(C)ccc2C1=O	99.5%	92.4%	77.2%	101%	19.9%	98.4%	92%	117%	105%	
CN1C(=O)N(C)C2C1NN=c1s/c(=C\c3ccc(Cl)cc3Cl)c(=O)n12 (configuration not stated)	50.1%	30.9%	47.3%	83.7%	29%	40.9%	15%	13.1%	4.89% (active)	
Cc1nn(-c2nc3ccccc3[nH]2)c2c1C(c1ccc(OCC(N)=O)cc1)CC(=O)N2 (configuration not stated)	96.9%	101%	81.9%	114%	102%	89.5%	22.5%	-20.1% (active)	117%	
COc1ccc(Cn2cc(Cn3cc(C=C4C(=O)NC(=O)NC4=O)c4ccccc43)nn2)cc1	99.4%	85.8%	56.3%	83.7%	91.4%	70.1%	85%	75.3%		
C#CCn1cc(C=C2C(=O)NC(=O)NC2=O)c2cc(Cl)ccc21	90.9%	81.3%	67.5%	118%	97.4%	72%	82.2%	77.9%		
c1ccc2c(c1)oc1cc3sccc3nc12	101%	93%	66.6%	135%	99.5%	78%	100%	97.7%	96.5%	
COc1cc(CNC(=O)Cc2ccccc2)ccc1OCc1cn(-c2ccc(F)cc2)nn1	94.2%	93.1%	80.7%	112%	94.9%	91.2%	100%	114%	106%	
COc1cc(/C=C2\CN(C)C/C(=C\c3cc(CN4CCCC4)c(O)c(OC)c3)C2=O)cc(CN2CCCC2)c1O	83.9%	53.6%	80.7%	101%	79%	99.6%	34.1%	57.6%	38.7%	
C=CCN1C(=O)/C(=c2\sc3n(c2=O)NC2C(N=3)N(CC)C(=O)N2CC)c2ccccc21 (configuration not stated)	49.2%	56.7%	56%	101%	52.9%	42.3%	24.4%	36.4%	21.1%	
O=c1oc2ccc(Br)cc2c(=O)n1-c1ccc(I)cc1F	12.5%	-1.37% (active)	7.32% (active)	7.64% (active)	3.46% (active)	-8.71% (active)	7.41% (active)	-26.3% (active)		
COc1ccc2occ(C3=C(c4c[nH]c5ccccc45)C(=O)NC3=O)c2c1	49.4%	38.4%	40.4%	81.5%	70.2%	36.6%	51.9%	30.2%	29.4%	
COc1ccc2[nH]c(O)c(N=NC(=O)c3oc4ccccc4c3C)c2c1	37.3%	34.9%	-55.3% (active)	-64% (active)	-50.9% (active)	-51.7% (active)	57.1%	50.9%	43.5%	
Brc1ccc(Oc2ccc(Nc3ncnc4onc(-c5ccccc5)c34)cc2)cc1	105%	94.8%	73%	110%	105%	91.8%	97.3%	94%	94.2%	
Cc1cccc2c(=O)c3c(sc12)c(N1CCNCC1)nc1ccccc13	68.9%	69.8%	36.7%	86.3%	46%	54.8%	62.4%	33.8%	-17% (active)	
CCN1C(=O)N(c2ccccc2)C2Nn3c(s/c(=C4\C(=O)N(C(C)C)c5ccccc54)c3=O)=NC21 (configuration not stated)	97.8%	102%	79.9%	122%	108%	86.9%	103%	107%	108%	

Structure (SMILES)	growth (EKVX NSCLC)	growth (SN12C renal)	growth (UO-31 renal)	growth (TK-10 renal)	growth (ACHN renal)	growth (CAKI-1 renal)	growth (CCRF-CEM leukemia)	growth (MOLT-4 leukemia)	growth (SR leukemia)	growth (A498 renal)
Cc1c(-c2csc(-n3nc(C(F)(F)F)cc3C(F)(F)F)n2)no[n+]1[O-]	69.6%	95.7%	85.8%	118%	107%	87.6%	95.7%	87.3%	91.1%	
O=c1oc2ccc(Br)cc2c(=O)n1-c1ccc(Br)cc1F	3.25% (active)	-1.73% (active)	-19.5% (active)	18.9%	-6.06% (active)	-10.6% (active)	9% (active)	-16.6% (active)	3.7% (active)	
CCN1C(=O)N(CC)C2C1NN=c1s/c(=C3\C(=O)N(CC(C)(C)C)c4ccccc43)c(=O)n12 (configuration not stated)	49.6%	32.6%	38.9%	84.3%	40.7%	38.5%	10.2%	16.3%	6.48% (active)	
CN1C(=O)N(C)C2C1NN=c1s/c(=C\c3ccc([N+](=O)[O-])cc3)c(=O)n12 (configuration not stated)	87.5%	88.7%	63.5%	95.2%	53.6%	40.2%	70.4%	64.3%	22%	
Fc1cccc(COc2ccc(Nc3ncnc4onc(-c5ccccc5)c34)cc2)c1	32.9%	22.3%	18.6%	49.1%	37.1%	37.5%	20.1%	15.4%	26.1%	
O=C(/C=C/c1cccc(Cl)c1)OCc1ccc2cc1OCC#C/C=C\C#CCO2	115%	95.7%	80.2%	122%	99.4%	101%	84%	73.2%	63%	
CCCCN1CCN(c2ccc3nc(-c4ccc5nc(-c6ccc(OC)c(OC)c6)[nH]c5c4)[nH]c3c2)CC1	38.8%	7.75% (active)	50.7%	14.9%	2.47% (active)	2.32% (active)	3.3% (active)	-14.3% (active)	-6.6% (active)	
CCCSC1=NC2C(N(CC)C(=O)N2CC)N1/N=C/C=C/c1ccccc1[N+](=O)[O-] (configuration not stated)	53.6%	40.6%	44%	85.1%	41.5%	44.1%	16%	18.6%	9.32% (active)	
O=C(CN1C=NC2C(N3CCOCC3)=NC=NC21)c1ccc(Br)cc1 (configuration not stated)	97.6%	98.3%	78.6%	117%	103%	85.4%	105%	105%	104%	
COc1ccc(Cn2cc(Cn3c(=O)c(-c4nc5ccccc5[nH]4)cc4ccccc43)nn2)c(OC)c1OC	30.8%	18.7%	18.2%	33.9%	35%	21.7%	22.6%	17.9%	21.8%	
COC(=O)c1c2c(c(C)[n+]([O-])c1C)C(=O)C(NCc1ccc(Br)cc1)=CC2=O	31.8%	4.82% (active)	60.9%	84.4%	32.6%	46.4%	34.3%	35%	30.2%	
CN1C(=O)N(C)C2C1NN=c1s/c(=C\c3c[nH]c4ccccc34)c(=O)n12 (configuration not stated)	51.7%	35.4%	48%	86.4%	32.5%	81.7%	16.2%	14.9%	8.78% (active)	
O=C(N=Nc1c(O)[nH]c2ccccc12)c1oc2ccccc2c1CN1CCN(c2ccccc2)CC1	4.35% (active)	11.5%	-52.2% (active)	-45.1% (active)	-85.2% (active)	32.9%	19.7%	30.7%	1.67% (active)	
Cc1cc(Br)c(N)c(Br)c1	95.6%	109%	102%		99.1%	98%	103%	96.4%	100%	84.1%
CN1C(=O)N(C)C2(c3ccccc3)n3c(s/c(=C\c4ccccc4)c3=O)=NNC12c1ccccc1 (configuration not stated)	76.1%	91.3%	74.9%	116%	95%	84.5%	92.2%	83%	71.9%	
COC(=O)c1c2c(c(C)[n+]([O-])c1C)C(=O)C(NCc1ccc(F)c(F)c1)=CC2=O	13%	1.1% (active)	58.8%	85.5%	22.1%	43%	21.5%	8.41% (active)	20.4%	
CC(C)Cn1c2c(c(=S)[nH]c1=O)CCC2	102%	97.6%	86%	102%	103%	89.1%	99.3%	108%	106%	
CCN(CCO)CCNc1ccc(C)c2sc3cc(Cl)ccc3c(=O)c12	84.4%	37.8%	37.5%		7.81% (active)	68%	14.4%	7.65% (active)	-19.4% (active)	1.76% (active)
COc1ccc(/C=c2\sc3n(c2=O)NC2C(N=3)N(C)C(=O)N2C)cc1 (configuration not stated)	98.4%	101%	77.6%	112%	105%	85%	95.7%	102%	86.8%	
